Inconclusive results are not listed. The source made the active and inactive calls. The call rests on the fitted dose curve; in most records, active means well fitted activation curve with a large enough effect in the signal ratio in the repeat runs, with a control signal flat (not every such curve was filed as active); inconclusive means weak or mixed curves, or effect the other way; inactive means no such curve, though single readings can be large or run the other way; the % refers to the signal ratio.
Each compound was assayed against Androgen receptor (Homo sapiens) (UniProt P10275) (assay: qHTS assay to identify small molecule agonists of the androgen receptor (AR) signaling pathway (AID 743036)). Settings: HEK293 AR-UAS-bla GripTite, beta-lactamase FRET ratio, 16 h; series mostly up to 62.4 µM.
Sequence of Androgen receptor (Homo sapiens) (P10275 whole entry, looked up): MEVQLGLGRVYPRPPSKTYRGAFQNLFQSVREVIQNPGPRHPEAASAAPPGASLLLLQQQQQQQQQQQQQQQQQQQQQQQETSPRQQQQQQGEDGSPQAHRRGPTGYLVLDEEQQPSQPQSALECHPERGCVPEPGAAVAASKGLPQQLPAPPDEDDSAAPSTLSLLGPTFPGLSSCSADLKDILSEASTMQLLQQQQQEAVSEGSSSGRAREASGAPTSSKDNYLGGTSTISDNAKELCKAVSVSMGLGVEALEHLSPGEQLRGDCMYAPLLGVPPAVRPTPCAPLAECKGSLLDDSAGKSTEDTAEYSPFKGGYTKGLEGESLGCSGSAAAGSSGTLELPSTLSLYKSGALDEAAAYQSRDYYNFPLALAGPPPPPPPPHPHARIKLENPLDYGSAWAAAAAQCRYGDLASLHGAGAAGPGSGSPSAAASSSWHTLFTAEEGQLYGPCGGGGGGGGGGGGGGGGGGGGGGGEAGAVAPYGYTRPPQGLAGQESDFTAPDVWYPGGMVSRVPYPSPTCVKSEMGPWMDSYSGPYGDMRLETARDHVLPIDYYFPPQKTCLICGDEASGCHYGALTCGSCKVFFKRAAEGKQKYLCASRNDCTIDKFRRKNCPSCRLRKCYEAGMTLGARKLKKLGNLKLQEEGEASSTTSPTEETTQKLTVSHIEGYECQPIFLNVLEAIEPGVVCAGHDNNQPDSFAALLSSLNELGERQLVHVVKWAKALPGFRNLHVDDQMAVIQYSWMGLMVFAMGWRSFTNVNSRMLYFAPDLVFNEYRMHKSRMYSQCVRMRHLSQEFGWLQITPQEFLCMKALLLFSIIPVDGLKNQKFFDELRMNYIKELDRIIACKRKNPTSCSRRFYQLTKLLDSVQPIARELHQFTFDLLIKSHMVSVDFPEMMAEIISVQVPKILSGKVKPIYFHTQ
From the text: U.S. Tox21 Program National Center for Advancing Translational Sciences [NCATS] NIH Chemical Genomics Center [NCGC] U.S. Environmental Protection Agency [EPA] National Institutes of Environmental Health Sciences [NIEHS] National Toxicology Program [NTP] U.S. Food and Drug Administration [FDA] Tox21 Assay Overview: Androgen receptor (AR), a nuclear hormone receptor, plays a critical role in AR-dependent prostate cancer and other androgen related diseases. Endocrine disrupting chemicals (EDCs) and their interactions with steroid hormone receptors like AR may cause disruption of normal endocrine function as well as interfere with metabolic homeostasis, reproduction, developmental and behavioral functions. To identify the compounds that activate AR signaling, GeneBLAzer AR-UAS-bla-GripTite cell line (Invitrogen, Carlsbad, CA, USA) containing a beta-lactamase reporter gene under the control of an Upstream Activator Sequence (UAS) stably integrated into HEK293 cells was used to screen the Tox21 10K compound library.
Tox21 Assay Protocol Summary: AR-bla cells were dispensed at 2,000 cells/6 uL/well of assay medium into black wall/clear-bottom 1536-well plates using a Multidrop Combi (ThermoFisher Scientific, Waltham, MA) dispenser. After the assay plates were incubated at 37C and 5% CO2 for 4 h, 23 nL of compounds dissolved in DMSO, positive controls or DMSO only was transferred to the assay plate by a Pintool station (Kalypsys, San Diego, CA). The plates were incubated at 37C and 5% CO2 for 16 h. Then 1 uL of LiveBLAzerTM B/G FRET substrate was added using a Bioraptr Flying Reagent Dispenser (FRD) workstation (Beckman Coulter, Indianapolis, IN, USA). The plates were incubated at room temperature for 2 h, and fluorescence intensity was measured by an Envision plate reader (PerkinElmer, Shelton, CT).

Row | SMILES | outcome
1 | CC1CCCC(=O)C1=O (stereo unspecified) | inactive
2 | COC(=O)CC(C(C)=O)C(=O)OC (stereo unspecified) | inactive
3 | Nc1ccc(NC(=O)c2ccc(N)cc2)cc1 | inactive
4 | CCC(C)(C)C(=O)O | inactive
5 | CC(=O)c1ccc[nH]1 | inactive
6 | Nc1ccc(F)cc1 | inactive
7 | CCC(CO)(CO)CO | inactive
8 | C1=CCC2CC=CC2C1 (stereo unspecified) | inactive
9 | O=C(C(=O)c1ccco1)c1ccco1 | inactive
10 | O=S(=O)(Cl)c1c(Cl)cccc1Cl | inactive
11 | CC1CCC(C(C)CS)CC1S (stereo unspecified) | inactive
12 | CCCCCCCC(=O)OCCCCCC | inactive
13 | CC(=O)OCC(C)C | inactive
14 | O=C(O)c1cc(Cl)cc(Cl)c1O | inactive
15 | C[C@H](CS)C(=O)N1CCC[C@H]1C(=O)O | inactive
16 | Cc1cn([C@H]2C[C@H](F)[C@@H](CO)O2)c(=O)[nH]c1=O | inactive
17 | BrC(Br)C(Br)Br | inactive
18 | C=Cc1ccc(OC(C)=O)cc1 | inactive
19 | O=C1CC[C@@H](C(=O)O)N1 | inactive
20 | CCN(CC)c1ccc(C(=C2C=CC(=[N+](CC)CC)C=C2)c2ccc(S(=O)(=O)O)cc2S(=O)(=O)[O-])cc1 | inactive
21 | CCOC(=O)c1ccc(NC(=O)CN2CCCCC2)cc1 | inactive
22 | O=C(Oc1ccccc1)c1ccc2ccccc2c1O | inactive
23 | CCc1ccc(C)cc1 | inactive
24 | CN1C(CSCC(F)(F)F)Nc2cc(Cl)c(S(N)(=O)=O)cc2S1(=O)=O (stereo unspecified) | inactive
25 | O=NN(CCCl)C(=O)NCCCl | inactive
26 | CCCCCCCCCCCCCC(=O)OCC(O)CO (stereo unspecified) | inactive

From PubChem BioAssay (Tox21)
